# Reference: the supplement of paper PMC4466140
# B1: unnamed (peptide)
# chain: QQNRPLPQLPNRNNR
# Experiments:
# Experiment in all cases: SPOT peptide array binding signal intensity (averaged, normalized) (arbitrary units (background-subtracted, floor 0; scale differs between SH3 domains)); higher = stronger binding of the SH3 domain to the peptide
# AgAbp1 = target: AgAbp1
# Procedure: (§1)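 GST-tagged SH3 domains from S. cerevisiae (Sc), A. gossypii (Ag), C. albicans (Ca) and S. pombe (Sp) were incubated at 10 ug/ml overnight at 4 C on cellulose SPOT membranes carrying 292 synthetic 15-mer peptides mined from the S. cerevisiae proteome (cysteines replaced by serines). Binding was detected with anti-GST antibody, HRP secondary and chemiluminescence, quantified with Genespotter, and reported as normalized spot intensities averaged over biological replicates.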
# AgBbc1 = target: AgBbc1
# Procedure: as §1
# AgBem1-D1 = target: AgBem1-D1
# Procedure: as §1
# AgBzz1-D1 = target: AgBzz1-D1
# Procedure: as §1
# AgBzz1-D2 = target: AgBzz1-D2
# Procedure: as §1
# AgCyk3 = target: AgCyk3
# Procedure: as §1
# AgFus1 = target: AgFus1
# Procedure: as §1
# AgHof1 = target: AgHof1
# Procedure: as §1
# AgHse1 = target: AgHse1
# Procedure: as §1
# AgLsb1 = target: AgLsb1
# Procedure: as §1
# AgLsb4 = target: AgLsb4
# Procedure: as §1
# AgMyo5 = target: AgMyo5
# Procedure: as §1
# AgNbp2 = target: AgNbp2
# Procedure: as §1
# AgRvs167 = target: AgRvs167
# Procedure: as §1
# AgSho1 = target: AgSho1
# Procedure: as §1
# AgSla1-D1-D2 = target: AgSla1-D1-D2
# Procedure: as §1
# AgSla1-D3 = target: AgSla1-D3
# Procedure: as §1
# CaAbp1-D1 = target: CaAbp1-D1
# Procedure: as §1
# CaAbp1-D2 = target: CaAbp1-D2
# Procedure: as §1
# CaBbc1 = target: CaBbc1
# Procedure: as §1
# CaBem1-D1 = target: CaBem1-D1
# Procedure: as §1
# CaBzz1-D1 = target: CaBzz1-D1
# Procedure: as §1
# CaBzz1-D2 = target: CaBzz1-D2
# Procedure: as §1
# CaCyk3 = target: CaCyk3
# Procedure: as §1
# CaFus1 = target: CaFus1
# Procedure: as §1
# CaHof1 = target: CaHof1
# Procedure: as §1
# CaHse1 = target: CaHse1
# Procedure: as §1
# CaLsb1 = target: CaLsb1
# Procedure: as §1
# CaLsb4 = target: CaLsb4
# Procedure: as §1
# CaMyo5 = target: CaMyo5
# Procedure: as §1
# CaNbp2 = target: CaNbp2
# Procedure: as §1
# CaRvs167 = target: CaRvs167
# Procedure: as §1
# CaRvs167-3 = target: CaRvs167-3
# Procedure: as §1
# CaSho1 = target: CaSho1
# Procedure: as §1
# CaSla1-D1-D2 = target: CaSla1-D1-D2
# Procedure: as §1
# CaSla1-D3 = target: CaSla1-D3
# Procedure: as §1
# ScAbp1 = target: ScAbp1
# Procedure: as §1
# ScBbc1 = target: ScBbc1
# Procedure: as §1
# ScBem1-D1 = target: ScBem1-D1
# Procedure: as §1
# ScBzz1-D1 = target: ScBzz1-D1
# Procedure: as §1
# ScBzz1-D2 = target: ScBzz1-D2
# Procedure: as §1
# ScCyk3 = target: ScCyk3
# Procedure: as §1
# ScFus1 = target: ScFus1
# Procedure: as §1
# ScHof1 = target: ScHof1
# Procedure: as §1
# ScHse1 = target: ScHse1
# Procedure: as §1
# ScLsb1 = target: ScLsb1
# Procedure: as §1
# ScLsb2 = target: ScLsb2
# Procedure: as §1
# ScLsb3 = target: ScLsb3
# Procedure: as §1
# ScLsb4 = target: ScLsb4
# Procedure: as §1
# ScMyo3 = target: ScMyo3
# Procedure: as §1
# ScMyo5 = target: ScMyo5
# Procedure: as §1
# ScNbp2 = target: ScNbp2
# Procedure: as §1
# ScPex13 = target: ScPex13
# Procedure: as §1
# ScRvs167 = target: ScRvs167
# Procedure: as §1
# ScSho1 = target: ScSho1
# Procedure: as §1
# ScSla1-D1-D2 = target: ScSla1-D1-D2
# Procedure: as §1
# ScSla1-D3 = target: ScSla1-D3
# Procedure: as §1
# SpAbp1-D1 = target: SpAbp1-D1
# Procedure: as §1
# SpBbc1 = target: SpBbc1
# Procedure: as §1
# SpBzz1-D1 = target: SpBzz1-D1
# Procedure: as §1
# SpBzz1-D2 = target: SpBzz1-D2
# Procedure: as §1
# SpCyk3 = target: SpCyk3
# Procedure: as §1
# SpHof1 = target: SpHof1
# Procedure: as §1
# SpHof1-2 = target: SpHof1-2
# Procedure: as §1
# SpHof1-3 = target: SpHof1-3
# Procedure: as §1
# SpHse1 = target: SpHse1
# Procedure: as §1
# SpLsb1 = target: SpLsb1
# Procedure: as §1
# SpLsb4 = target: SpLsb4
# Procedure: as §1
# SpMyo1 = target: SpMyo1
# Procedure: as §1
# SpNbp2 = target: SpNbp2
# Procedure: as §1
# SpPex13 = target: SpPex13
# Procedure: as §1
# SpRvs167 = target: SpRvs167
# Procedure: as §1
# SpSla1-D1-D2 = target: SpSla1-D1-D2
# Procedure: as §1
# SpSla1-D3 = target: SpSla1-D3
# Procedure: as §1
binder,measurement,setting,value
B1,SPOT peptide array binding signal intensity,AgAbp1,30
same,SPOT peptide array binding signal intensity,AgBbc1,585
same,SPOT peptide array binding signal intensity,AgBem1-D1,98.5
same,SPOT peptide array binding signal intensity,AgBzz1-D1,73
same,SPOT peptide array binding signal intensity,AgBzz1-D2,80
same,SPOT peptide array binding signal intensity,AgCyk3,102
same,SPOT peptide array binding signal intensity,AgFus1,17
same,SPOT peptide array binding signal intensity,AgHof1,938
same,SPOT peptide array binding signal intensity,AgHse1,29
same,SPOT peptide array binding signal intensity,AgLsb1,148
same,SPOT peptide array binding signal intensity,AgLsb4,1970
same,SPOT peptide array binding signal intensity,AgMyo5,≤ 0
same,SPOT peptide array binding signal intensity,AgNbp2,0.5
same,SPOT peptide array binding signal intensity,AgRvs167,797
same,SPOT peptide array binding signal intensity,AgSho1,2750
same,SPOT peptide array binding signal intensity,AgSla1-D1-D2,1
same,SPOT peptide array binding signal intensity,AgSla1-D3,≤ 0
same,SPOT peptide array binding signal intensity,CaAbp1-D1,32
same,SPOT peptide array binding signal intensity,CaAbp1-D2,6
same,SPOT peptide array binding signal intensity,CaBbc1,1000
same,SPOT peptide array binding signal intensity,CaBem1-D1,26.5
same,SPOT peptide array binding signal intensity,CaBzz1-D1,132
same,SPOT peptide array binding signal intensity,CaBzz1-D2,90.5
same,SPOT peptide array binding signal intensity,CaCyk3,35
same,SPOT peptide array binding signal intensity,CaFus1,74
same,SPOT peptide array binding signal intensity,CaHof1,17
same,SPOT peptide array binding signal intensity,CaHse1,49.2
same,SPOT peptide array binding signal intensity,CaLsb1,1.5
same,SPOT peptide array binding signal intensity,CaLsb4,4700
same,SPOT peptide array binding signal intensity,CaMyo5,4
same,SPOT peptide array binding signal intensity,CaNbp2,100
same,SPOT peptide array binding signal intensity,CaRvs167,1040
same,SPOT peptide array binding signal intensity,CaRvs167-3,1.75
same,SPOT peptide array binding signal intensity,CaSho1,658
same,SPOT peptide array binding signal intensity,CaSla1-D1-D2,738
same,SPOT peptide array binding signal intensity,CaSla1-D3,3.25
same,SPOT peptide array binding signal intensity,ScAbp1,62
same,SPOT peptide array binding signal intensity,ScBbc1,65
same,SPOT peptide array binding signal intensity,ScBem1-D1,9
same,SPOT peptide array binding signal intensity,ScBzz1-D1,25
same,SPOT peptide array binding signal intensity,ScBzz1-D2,21
same,SPOT peptide array binding signal intensity,ScCyk3,4
same,SPOT peptide array binding signal intensity,ScFus1,22
same,SPOT peptide array binding signal intensity,ScHof1,70.2
same,SPOT peptide array binding signal intensity,ScHse1,≤ 0
same,SPOT peptide array binding signal intensity,ScLsb1,95
same,SPOT peptide array binding signal intensity,ScLsb2,36.5
same,SPOT peptide array binding signal intensity,ScLsb3,6550
same,SPOT peptide array binding signal intensity,ScLsb4,1180
same,SPOT peptide array binding signal intensity,ScMyo3,≤ 0
same,SPOT peptide array binding signal intensity,ScMyo5,≤ 0
same,SPOT peptide array binding signal intensity,ScNbp2,23
same,SPOT peptide array binding signal intensity,ScPex13,1010
same,SPOT peptide array binding signal intensity,ScRvs167,1370
same,SPOT peptide array binding signal intensity,ScSho1,6410
same,SPOT peptide array binding signal intensity,ScSla1-D1-D2,383
same,SPOT peptide array binding signal intensity,ScSla1-D3,2
same,SPOT peptide array binding signal intensity,SpAbp1-D1,17
same,SPOT peptide array binding signal intensity,SpBbc1,28
same,SPOT peptide array binding signal intensity,SpBzz1-D1,450
same,SPOT peptide array binding signal intensity,SpBzz1-D2,1.5
same,SPOT peptide array binding signal intensity,SpCyk3,123
same,SPOT peptide array binding signal intensity,SpHof1,1520
same,SPOT peptide array binding signal intensity,SpHof1-2,1990
same,SPOT peptide array binding signal intensity,SpHof1-3,1170
same,SPOT peptide array binding signal intensity,SpHse1,14
same,SPOT peptide array binding signal intensity,SpLsb1,82.8
same,SPOT peptide array binding signal intensity,SpLsb4,6900
same,SPOT peptide array binding signal intensity,SpMyo1,45.8
same,SPOT peptide array binding signal intensity,SpNbp2,20
same,SPOT peptide array binding signal intensity,SpPex13,3.5
same,SPOT peptide array binding signal intensity,SpRvs167,2080
same,SPOT peptide array binding signal intensity,SpSla1-D1-D2,333
same,SPOT peptide array binding signal intensity,SpSla1-D3,7
